Values joined by “and” are separate entries in the source; they are usually repeats but may differ in a detail not shown here. Equal values may be shown once. Records with an inconclusive call do not appear. Entries that show only a call come without a potency. Where a structure was tested more than once in an assay, its records may differ in their call. Active and inactive are the calls of the source. Unless noted, calls come from the whole dose curve; as a rule, active = well fitted curve in the direction sought with a large enough effect; inconclusive = small, poorly fitted or top-dose-only effect, or another doubt; inactive = no such curve, though single readings can be large; an effect the other way counts as inactive or inconclusive.
Tests used:
[1] = target: Glutathione peroxidase 1 (Homo sapiens) (UniProt P07203); assay: Primary qHTS Assay for Inhibitors of Recombinant Selenoprotein Glutathione Peroxidase 1 (GPX1) (AID 1845191); note: nearly all actives have a fitted effect of over 65% in size; note: potency is the fitted concentration of half-maximal effect
Sequence of Glutathione peroxidase 1 (Homo sapiens) (P07203 whole entry, looked up): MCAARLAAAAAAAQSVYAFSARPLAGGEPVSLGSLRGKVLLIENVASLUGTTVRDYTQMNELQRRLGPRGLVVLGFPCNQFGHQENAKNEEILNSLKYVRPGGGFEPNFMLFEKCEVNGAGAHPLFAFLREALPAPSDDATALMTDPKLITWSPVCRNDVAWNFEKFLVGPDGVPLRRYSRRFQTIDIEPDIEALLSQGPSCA
Procedure, shortened: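 GPX1 10 nM, GR 100 nM, GSH 1 mM, NADPH 0.5 mM, CHP 0.5 mM (final). 30-min cpd preincubation, RT. Ex340/Em450 read t=0, t=15 min.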

[2] = target: Phospholipid hydroperoxide glutathione peroxidase GPX4 (Homo sapiens) (UniProt P36969); assay: Primary qHTS Assay for Inhibitors of Recombinant Selenoprotein Glutathione Peroxidase 4 (GPX4) (AID 1845192); note: nearly all actives have a fitted effect of over 65% in size
Sequence of Phospholipid hydroperoxide glutathione peroxidase GPX4 (Homo sapiens) (P36969 whole entry, looked up): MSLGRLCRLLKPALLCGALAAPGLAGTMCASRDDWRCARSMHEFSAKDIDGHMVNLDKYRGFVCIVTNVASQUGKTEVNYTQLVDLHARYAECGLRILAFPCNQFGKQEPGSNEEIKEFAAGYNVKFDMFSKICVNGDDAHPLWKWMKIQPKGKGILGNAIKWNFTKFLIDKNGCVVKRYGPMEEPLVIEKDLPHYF
Procedure, shortened: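 qHTS, GR-coupled: GPX4 200 nM + cpd 30 min RT → GSH 1 mM, NADPH 0.5 mM, GR 100 nM → CHP 0.5 mM start; fluor 340/450 at t0 and t15 min; no-enzyme wells as control.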

[3] = NCATS anti-infectives library activity on HEK293 viability as a counter-qHTS vs the C. elegans viability qHTS (AID 1745854);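 note: HEK293 cells exposed to compounds for 24 hr before the viability read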; note: potency is the fitted concentration of half-maximal effect
Procedure, shortened: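 Compound titrations (final up to 41.7 uM) were incubated with HEK293 cells for 24 hr at 37C under 5% CO2. Viable cells were quantified with CellTiter-Glo after 10 min at ambient temperature.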

[4] = target: Luciferin 4-monooxygenase (Photinus pyralis) (UniProt P08659); assay: Primary firefly luciferase (FLuc) qHTS assay for identification of artifact compounds. (AID 1845220); note: nearly all actives have a fitted effect of over 60% in size; note: potency is the fitted concentration of half-maximal effect
Procedure, shortened: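 In this counter-screen for luciferase artifacts, test compounds met substrate (10 uM each luciferin and ATP) before 10 nM enzyme started the reaction. Light output was measured 5 min later.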

[5] = Primary fluorescence-based thiol-reactive (MSTI) qHTS assay for identification of artifact compounds. (AID 1845221); note: nearly all actives have a fitted effect of over 65% in size; note: potency is the fitted concentration of half-maximal effect
Procedure, shortened: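 A multi-concentration qHTS design tested compounds against 4 uM MSTI, pH 7.4 phosphate-buffered saline. Plates were protected from light for 1 h at room temperature before imaging fluorescence.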

[6] = tested on: Nanoluciferase (engineered Oplophorus gracilirostris luciferase); assay: Primary Nanoluciferase (NLuc) qHTS assay for identification of artifact compounds. (AID 1845222);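 note: NLuc secreted into diluted conditioned medium of S16 cells; series mostly up to about 54 µM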
Procedure, shortened: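 Using secreted nanoluciferase in S16 culture medium (0.22 um filtered, 1:55 dilution), compounds were preincubated 15 min at RT. Signal was generated with Nano-Glo reagent (1:100) over 5 min.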

[7] = target: Metallo-beta-lactamase type 2 (Klebsiella pneumoniae) (UniProt C7C422); assay: qHTS to identify inhibitors of the New Delhi Metallo-beta-lactamase (NDM): assay validation screen against the NCATS LOPAC Collection (AID 1794843); note: series mostly up to about 38 µM
Sequence of Metallo-beta-lactamase type 2 (Klebsiella pneumoniae) (C7C422 whole entry, looked up): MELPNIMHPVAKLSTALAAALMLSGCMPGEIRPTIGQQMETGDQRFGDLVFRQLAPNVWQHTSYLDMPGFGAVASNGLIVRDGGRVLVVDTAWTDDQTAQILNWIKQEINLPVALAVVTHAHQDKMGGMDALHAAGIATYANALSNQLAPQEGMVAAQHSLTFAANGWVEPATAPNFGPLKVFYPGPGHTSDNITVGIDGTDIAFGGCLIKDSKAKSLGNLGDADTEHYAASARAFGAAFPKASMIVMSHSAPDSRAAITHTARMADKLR
Procedure, shortened: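 Absorbance at 485 nm from nitrocefin turnover (50 uM solution added), read at plateau, gives the read-out. Compounds in DMSO were incubated first with 2 nM final NDM-1 in pH 7.0 HEPES buffer containing 1 uM ZnSO4 and 0.01% Tween20.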

[8] = NCATS anti-infectives library activity on the primary C. elegans qHTS viability assay (AID 1745855; calls by dose curve; note: potency is the fitted concentration of half-maximal effect)
Procedure, shortened: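 Titration-based screen in worms: eggs hatched overnight in M9, L1 larvae fed TOP10 capsules in S medium with compound, incubated 21 °C for 7 days; fluorescent objects gated by size and intensity at days 0, 3 and 7.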

Question: With `C=C1C(=CC=C2CCC[C@]3(C)[C@@H]([C@H](C)C=C[C@H](C)C(C)C)CC[C@@H]23)C[C@@H](O)C[C@@H]1O` as the molecule, how does the Potency [1] read?
Answer: inactive

Question: And the Potency [2]?
Answer: inactive

Question: Which results are given for `CN1CC[C@@H](c2c(O)cc(O)c3c(=O)cc(-c4ccccc4Cl)oc23)[C@@H](O)C1`?
Answer: Potency [1]: inactive; Potency [2]: inactive

Question: For `CC(C)c1ccccc1Cc1cc(C(=O)Nc2ccc(S(=O)(=O)c3ccccc3C(C)(C)C)cc2)c(O)c(O)c1O`, which Potency [1] is on record?
Answer: inactive

Question: With `Cc1ccc(S(=O)(=O)Nc2cc(Cl)ccc2C(=O)Nc2nc(-c3ccccc3)cs2)cc1` as the molecule, how does the Potency [1] read?
Answer: inactive

Question: With `Nc1ccccc1NC(=O)c1ccc(CNC(=O)OCc2cccnc2)cc1` as the molecule, how does the Potency [3] read?
Answer: inactive

Question: And the Potency [1]?
Answer: inactive

Question: What about the Potency [2] of the same molecule?
Answer: inactive

Question: What about the Potency [4] of the same molecule?
Answer: inactive

Question: And the Potency [5]?
Answer: inactive

Question: What about the Potency [6] of the same molecule?
Answer: inactive

Question: With `CCN1CCN(CC(=O)Nc2ccc(-c3cccc4c(=O)cc(N5CCOCC5)oc34)c3sc4ccccc4c23)CC1` as the molecule, how does the Potency [1] read?
Answer: inactive

Question: What about the Potency [2] of the same molecule?
Answer: inactive

Question: Which results are given for `COCCn1c2c([n+](Cc3cnccn3)c1C)C(=O)c1ccccc1C2=O`?
Answer: Potency [1]: inactive; Potency [2]: inactive

Question: With `Nc1nc(-c2nn(Cc3ccccc3F)c3ncccc23)nc(N)c1N1CCOCC1` as the molecule, how does the Potency [1] read?
Answer: inactive

Question: And the Potency [2]?
Answer: inactive

Question: Which Potency [1] does the source give for `COc1cc(OC2CCN(C)CC2)ccc1Nc1ncc2c(n1)n(C1CCCC1)c(=O)n2C` here?
Answer: inactive

Question: What about the Potency [2] of the same molecule?
Answer: inactive

Question: What does the source list for `CN(C)Cc1c(C(=O)NCCOc2ccc(C(=O)NO)cc2)oc2ccccc12`?
Answer: Potency [3]: inactive; Potency [1]: inactive; Potency [2]: inactive; Potency [4]: inactive; Potency [6]: inactive

Question: Which Potency [1] does the source give for `CC(=O)OCC(=O)[C@@]1(O)[C@H](C)C[C@H]2[C@@H]3C=C(C)C4=Cc5c(cnn5-c5ccccc5)C[C@]4(C)[C@@H]3[C@@H](O)C[C@@]21C` here?
Answer: inactive

Question: And the Potency [2]?
Answer: inactive

Question: What does the source list for `O=C(O)[C@H](Cc1c[nH]c2ccccc12)N1C(=O)c2ccccc2C1=O`?
Answer: Potency [1]: inactive; Potency [2]: inactive

Question: Which results are given for `c1cc(-c2cnn3cc(-c4ccc(OCCN5CCCCC5)cc4)cnc23)ccn1`?
Answer: Potency [1]: inactive; Potency [2]: inactive

Question: With `CN(C)CCCN=c1c2ccccc2n(C)c2[nH]c(=O)n(C)c(=O)c12` as the molecule, how does the Potency [1] read?
Answer: inactive

Question: And the Potency [2]?
Answer: inactive

Question: What does the source list for `O=C(NC1CCNCC1)c1[nH]ncc1NC(=O)c1c(Cl)cccc1Cl`?
Answer: Potency [1]: inactive; Potency [2]: inactive

Question: Which Potency [1] does the source give for `C[C@@H]1CN(CC(=O)Nc2ccc3c(c2)Cc2cccc(-c4cc(=O)cc(N5CCOCC5)o4)c2S3)C[C@H](C)O1` here?
Answer: inactive

Question: For `COc1cccc2c(NCc3ccccc3)nc(-n3c(N)nc4ccccc43)nc12`, which Potency [3] is on record?
Answer: 7.08 µM (active)

Question: What about the Potency [1] of the same molecule?
Answer: inactive

Question: And the Potency [2]?
Answer: inactive

Question: And the Potency [4]?
Answer: inactive

Question: What about the Potency [6] of the same molecule?
Answer: inactive

Question: With `O=C(O)c1ccc2cc(-c3ccc(O)c(C45CC6CC(CC(C6)C4)C5)c3)ccc2c1` as the molecule, how does the Potency [1] read?
Answer: inactive

Question: Which Potency [1] does the source give for `O=C(NCCS(=O)(=O)c1ccc(C(F)(F)F)cn1)c1ccc(Cl)cc1` here?
Answer: inactive

Question: What about the Potency [2] of the same molecule?
Answer: inactive

Question: With `O=c1c2ccccc2nc2n1CCc1c-2[nH]c2ccccc12` as the molecule, how does the outcome [7] read?
Answer: inactive

Question: What about the Potency [1] of the same molecule?
Answer: inactive

Question: And the Potency [2]?
Answer: inactive

Question: What about the Potency [5] of the same molecule?
Answer: inactive

Question: And the Potency [6]?
Answer: inactive

Question: For `COc1ccc(CC2SC(=O)NC2=O)cc1C(=O)NCc1ccc(C(F)(F)F)cc1` (configuration not stated), which Potency [1] is on record?
Answer: inactive

Question: Which Potency [1] does the source give for `C[C@@]12O[C@@H](C[C@]1(O)CO)n1c3ccccc3c3c4c(c5c6ccccc6n2c5c31)CNC4=O` here?
Answer: inactive

Question: Which Potency [1] does the source give for `Cn1cncc1[C@@](N)(c1ccc(Cl)cc1)c1ccc2c(c1)c(-c1cccc(Cl)c1)cc(=O)n2C` here?
Answer: inactive

Question: What about the Potency [2] of the same molecule?
Answer: inactive

Question: With `O=c1[nH]c(=O)n(C2CCCO2)cc1F` (configuration not stated) as the molecule, how does the Potency [1] read?
Answer: inactive

Question: And the Potency [2]?
Answer: inactive

Question: What does the source list for `COc1cc(C(C)C)c2c(c1)S(=O)(=O)N(COc1cc(=O)n3cccc(OCCN4CCCCC4)c3n1)C2=O`?
Answer: Potency [1]: inactive; Potency [2]: inactive

Question: Which Potency [8] does the source give for `CC(C)C[C@H](NC(=O)CNC(=O)c1cc(Cl)ccc1Cl)B(O)O` here?
Answer: 1.29 µM (active)

Question: And the Potency [1]?
Answer: inactive

Question: What about the Potency [2] of the same molecule?
Answer: inactive

Question: Which Potency [3] does the source give for `COc1cc2c(cc1-c1c(C)noc1C)ncc1[nH]c(=O)n([C@H](C)c3ccccn3)c12` here?
Answer: inactive

Question: What about the Potency [1] of the same molecule?
Answer: inactive

Question: And the Potency [2]?
Answer: inactive

Question: What about the Potency [4] of the same molecule?
Answer: inactive

Question: What about the Potency [5] of the same molecule?
Answer: inactive

Question: And the Potency [6]?
Answer: inactive

Question: Which results are given for `CC(C)(O)c1cc2nc(-c3cnc(N)nc3)nc(N3CCOCC3)c2s1`?
Answer: Potency [1]: inactive; Potency [2]: inactive; Potency [4]: inactive; Potency [5]: inactive; Potency [6]: inactive

Question: With `OCc1ccc(-c2ccc(-c3ccc(CO)s3)o2)s1` as the molecule, how does the Potency [1] read?
Answer: inactive

Question: What about the Potency [2] of the same molecule?
Answer: inactive

Question: And the Potency [4]?
Answer: 1.31 µM (active)

Question: What about the Potency [5] of the same molecule?
Answer: 2.6 µM (active)

Question: Which Potency [1] does the source give for `C[C@@H](Oc1cc(-n2cnc3ccc(CN4CCN(C)CC4)cc32)sc1C(N)=O)c1ccccc1C(F)(F)F` here?
Answer: inactive

Question: And the Potency [2]?
Answer: inactive

Question: For `COC(=O)C[C@](O)(CCCC(C)(C)O)C(=O)O[C@@H]1C(OC)=C[C@]23CCCN2CCc2cc4c(cc2[C@H]13)OCO4`, which Potency [1] is on record?
Answer: inactive

Question: What about the Potency [2] of the same molecule?
Answer: inactive

Question: Which results are given for `CCOC(=O)C1=C(C)NC2=C(C(=O)CC(C)(C)C2)C1c1ccc(-c2ccccc2)cc1` (configuration not stated)?
Answer: Potency [1]: inactive; Potency [2]: inactive; Potency [4]: inactive; Potency [5]: inactive

Question: With `O=C(NCCCNc1nc(Nc2cccc(NC(=O)N3CCCC3)c2)ncc1I)c1cccs1` as the molecule, how does the Potency [1] read?
Answer: inactive

Question: And the Potency [2]?
Answer: inactive

Question: Which results are given for `Cc1cc(Nc2cc(NC(=O)c3c(Cl)cccc3Cl)ccn2)nc(N)n1`?
Answer: Potency [1]: inactive; Potency [2]: inactive

Question: Which Potency [1] does the source give for `CC(=O)Nc1nc(C)c(-c2ccc(Cl)c(S(=O)(=O)NCCO)c2)s1` here?
Answer: inactive

Question: What about the Potency [2] of the same molecule?
Answer: inactive

Question: And the Potency [4]?
Answer: inactive

Question: What about the Potency [5] of the same molecule?
Answer: inactive

Question: And the Potency [6]?
Answer: inactive

Question: Which Potency [1] does the source give for `C=CC(=O)Nc1cc2c(Nc3ccc(F)c(Cl)c3)ncnc2cc1OCCCN1CCOCC1` here?
Answer: inactive

Question: And the Potency [2]?
Answer: inactive

Question: With `CN[C@H]1CCc2cc(OC)c(OC)c(OC)c2-c2ccc(OC)c(=O)cc21` as the molecule, how does the Potency [1] read?
Answer: inactive

Question: What about the Potency [2] of the same molecule?
Answer: inactive

Question: With `Cc1nc2ccc(CN(C)c3ccc(C(=O)N[C@@H](CCC(=O)O)C(=O)O)s3)cc2c(=O)[nH]1` as the molecule, how does the Potency [1] read?
Answer: 25.5 µM (active) and inactive and 22.7 µM (active)

Question: What about the Potency [2] of the same molecule?
Answer: inactive

Question: With `CCCn1c(=O)c2[nH]c(-c3cnn(Cc4cccc(C(F)(F)F)c4)c3)nc2n(CC)c1=O` as the molecule, how does the Potency [1] read?
Answer: inactive

Question: And the Potency [2]?
Answer: inactive

Question: What about the Potency [4] of the same molecule?
Answer: inactive

Question: What about the Potency [5] of the same molecule?
Answer: inactive

Question: And the Potency [6]?
Answer: inactive

Question: For `C=CC(=O)Nc1cc2c(Nc3ccc(F)c(Cl)c3)ncnc2cc1C#CC(C)(C)N1CCN(C)CC1`, which Potency [1] is on record?
Answer: inactive

Question: And the Potency [2]?
Answer: inactive

Question: Which Potency [1] does the source give for `Cc1ccc(-c2ncn(-c3ccc(Nc4nccc(-c5cccc(N6CCOCC6)c5)n4)cc3)n2)cn1` here?
Answer: inactive

Question: What about the Potency [2] of the same molecule?
Answer: inactive
